“And” between values parts separate entries of the source, which are not always exact repeats. Equal entries are not always repeated. Results filed as inconclusive are left out. Some compounds were tested as several samples or in several runs, with calls that do not always agree. The source made the active and inactive calls. Rule for the calls: active = hit-call score of the fitted dose curve at least 0.9, where 1 is the maximum; inconclusive = response in the unintended direction; inactive = score below 0.9.
Assays:
[1] = target: rat Neurokinin-1 Receptor (NK1), Tacr1 (gene 24807) (UniProt P14600); test: NVS_GPCR_rNK1: NovaScreen (NVS) G Protein-Coupled Receptor Assay for rat Neurokinin-1 Receptor (NK1) (AID 2283309)
Description: (§1) NVS_GPCR_rNK1 is a biochemical, single-readout assay that uses extracted gene-proteins from Rat submaxillary gland membranes in a tissue-based cell-free assay. Measurements were taken 1 hour after chemical dosing in a 48-well plate.NVS_GPCR_rNK1 is one of one assay component(s) measured or calculated from the NVS_GPCR_rNK1 assay. It is designed to make measurements of radioligand binding, a form of binding reporter, as detected with scintillation counting signals by Filter-based radiodetection technology.Data from the assay component NVS_GPCR_rNK1 was analyzed into 1 assay endpoint. This assay endpoint, NVS_GPCR_rNK1, was analyzed in the positive analysis fitting direction relative to DMSO as the negative control and baseline of activity. Using a type of binding reporter, loss-of-signal activity can be used to understand changes in the binding as they relate to the gene Tacr1. Furthermore, this assay endpoint can be referred to as a primary readout, because the performed assay has only produced 1 assay endpoint. To generalize the intended target to other relatable targets, this assay endpoint is annotated to the gpcr intended target family, where the subfamily is rhodopsin-like receptor.
Binding assays used specific radioligands (tritiated, iodinated) with non-radioactive competitive displacement ligands in agonist or antagonist protocols (as indicated) and various reference compounds and inhibitors to titrate specific binding to receptors and transporters. Most enzyme assays (CYPs, kinases, phosphatases, proteases, HDACs) used recombinant protein and specific substrates (fluorescence mostly, some colorimetric and radioactive) and inhibitors, followed by a biochemical separation of substrate and product. All assays for the biochemical HTS were initially run in duplicate at a single concentration (10 uM for CYP450 assays and 25 uM for all others). […] Each assay was run with positive and negative controls, and concurrent controls on every plate. The follow-up (secondary) screen tested active chemical-pairs in concentration series, as well as a few additional assays not tested in the primary screen, some selected negative inactives, and several cases re-run in the concentration series for confirmatory purposes.

[2] = target: Metabotropic glutamate receptor 1 (Rattus norvegicus) (UniProt P23385); test: NVS_GPCR_rmMGluR1: NovaScreen (NVS) G Protein-Coupled Receptor Assay for rat Glutamate Metabotropic Receptor 1 (MGluR1) (AID 2283305)
How it was run: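 Binding to native receptor from rat cerebellum extract, measured as displacement of a radioligand (scintillation counting, filter separation) after 1 hour. Compounds tested at 25 uM in duplicate, then titrated to a 50 uM maximum.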

[3] = target: rat Neurotensin Receptor (NTS), Ntsr1 (gene 366274) (UniProt P20789); test: NVS_GPCR_rNTS: NovaScreen (NVS) G Protein-Coupled Receptor Assay for rat Neurotensin Receptor (NTS) (AID 2283308)
Description: as §1, with “NVS_GPCR_rNTS” for “NVS_GPCR_rNK1”, “forebrain” for “submaxillary gland”, “plate.NVS_GPCR_rNTS” for “plate.NVS_GPCR_rNK1”, “NVS_GPCR_rNTS,” for “NVS_GPCR_rNK1,”, “Ntsr1.” for “Tacr1.”
(§2) Binding assays used specific radioligands (tritiated, iodinated) with non-radioactive competitive displacement ligands in agonist or antagonist protocols (as indicated) and various reference compounds and inhibitors to titrate specific binding to receptors and transporters. Most enzyme assays (CYPs, kinases, phosphatases, proteases, HDACs) used recombinant protein and specific substrates (fluorescence mostly, some colorimetric and radioactive) and inhibitors, followed by a biochemical separation of substrate and product. All assays for the biochemical HTS were initially run in duplicate at a single concentration (10 uM for CYP450 assays and 25 uM for all others). Assay-chemical combinations meeting a pre-defined threshold (e.g., 30% inhibition and other criteria defined below) were then run in singleton concentration-response format with maximum concentration of 20 uM for CYPs and 50 uM for all others. Each assay was run with positive and negative controls, and concurrent controls on every plate. The follow-up (secondary) screen tested active chemical-pairs in concentration series, as well as a few additional assays not tested in the primary screen, some selected negative inactives, and several cases re-run in the concentration series for confirmatory purposes.

[4] = target: rat Opioid Receptor, Non-selective Sodium (Na+) Binding, Oprm1 (gene 25601) (UniProt P33535); test: NVS_GPCR_rOpiate_NonSelectiveNa: NovaScreen (NVS) G Protein-Coupled Receptor Assay for rat Opioid Receptor, Non-selective Sodium (Na+) Binding (AID 2283311)
How it was run: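 Filtration radioligand binding on rat forebrain membrane preparations, read 1.5 h after dosing. Single-concentration 25 µM primary screen in duplicate, followed by singleton concentration series to 50 µM max for actives; DMSO baseline.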

[5] = target: Adra2b (gene 24174) (UniProt P19328); test: NVS_GPCR_rmAdra2B: NovaScreen (NVS) G Protein-Coupled Receptor Assay for hybird cells Adrenergic, Alpha 2B Receptor (Adra2B) (AID 2283306)
How it was run: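 Compounds screened first at 25 uM in duplicate, with actives followed up in concentration-response; specific radioligand displacement from hybrid neuroglioma/blastoma cell membrane preparations measured by filter scintillation counting after 1 h, normalized to DMSO.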

[6] = target: rat Histamine Receptor (H3), Hrh3 (gene 85268) (UniProt Q9QYN8); test: NVS_GPCR_rH3: NovaScreen (NVS) G Protein-Coupled Receptor Assay for rat Histamine Receptor (H3) (AID 2283303)
How it was run: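 Filter-binding radioligand competition on rat forebrain membranes, 1 h incubation; compounds screened at 25 µM in duplicate and followed in concentration series to 50 µM, loss of bound signal vs DMSO.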

[7] = target: rat Somatostatin Receptor (SST), Sstr1 (gene 25033) (UniProt P28646); test: NVS_GPCR_rSST: NovaScreen (NVS) G Protein-Coupled Receptor Assay for rat Somatostatin Receptor (SST) (AID 2283314)
Description: as §1, with “NVS_GPCR_rSST” for “NVS_GPCR_rNK1”, “forebrain” for “submaxillary gland”, “96-well plate.NVS_GPCR_rSST” for “48-well plate.NVS_GPCR_rNK1”, “NVS_GPCR_rSST,” for “NVS_GPCR_rNK1,”, “Sstr1.” for “Tacr1.”
as §2

[8] = target: human Neonicotinoid receptor (NNR), CHRNA2 (gene 1135) (UniProt Q15822); test: NVS_LGIC_hNNR_NBungSens: NovaScreen (NVS) Ligand-Gated Ion Channel Assay for human Neonicotinoid receptor (NNR) (AID 2283313)
How it was run: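 Compounds first screened in duplicate at 25 uM, then actives re-tested in single-replicate dose series up to 50 uM. Binding measured as displacement of specific radioligand from neuroblastoma membrane receptors after 2 h, scintillation read on filters.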

[9] = target: rat Glutamate Metabotropic Receptor 5 (MGluR5), Grm5 (gene 24418) (UniProt P31424); test: NVS_GPCR_rmMGluR5: NovaScreen (NVS) G Protein-Coupled Receptor Assay for rat Glutamate Metabotropic Receptor 5 (MGluR5) (AID 2283307)
How it was run: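 Compounds first screened in duplicate at 25 uM, then in concentration series up to 50 uM if over threshold. Radioligand displacement on rat whole-brain membranes, filtration and scintillation counting after 1.5 h; binding loss relative to DMSO.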

[10] = target: rat Neurokinin-3 Receptor (NK3), Tacr3 (gene 24808) (UniProt P16177); test: NVS_GPCR_rNK3: NovaScreen (NVS) G Protein-Coupled Receptor Assay for rat Neurokinin-3 Receptor (NK3) (AID 2283310)
How it was run: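 Filter-based radioligand displacement on rat cortex membrane preparations, read by scintillation 2 h post-dose. Chemicals first tested in duplicate at 25 uM; actives followed up in concentration series with a 50 uM maximum.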

rat Opioid Receptor, Non-selective Sodium (Na+) Binding, Oprm1 (gene 25601), sequence (P33535 whole entry, looked up): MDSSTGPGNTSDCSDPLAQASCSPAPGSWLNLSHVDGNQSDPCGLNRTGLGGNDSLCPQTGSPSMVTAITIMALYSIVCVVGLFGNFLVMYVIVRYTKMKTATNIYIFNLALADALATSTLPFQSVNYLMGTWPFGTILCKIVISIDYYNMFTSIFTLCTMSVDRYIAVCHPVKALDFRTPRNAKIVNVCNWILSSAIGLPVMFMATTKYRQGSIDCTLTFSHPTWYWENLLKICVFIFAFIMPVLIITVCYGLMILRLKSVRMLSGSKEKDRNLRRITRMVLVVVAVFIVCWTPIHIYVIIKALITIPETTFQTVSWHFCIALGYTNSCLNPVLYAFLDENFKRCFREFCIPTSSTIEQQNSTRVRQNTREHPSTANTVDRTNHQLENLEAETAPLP
Metabotropic glutamate receptor 1 (Rattus norvegicus), sequence (P23385 whole entry, looked up): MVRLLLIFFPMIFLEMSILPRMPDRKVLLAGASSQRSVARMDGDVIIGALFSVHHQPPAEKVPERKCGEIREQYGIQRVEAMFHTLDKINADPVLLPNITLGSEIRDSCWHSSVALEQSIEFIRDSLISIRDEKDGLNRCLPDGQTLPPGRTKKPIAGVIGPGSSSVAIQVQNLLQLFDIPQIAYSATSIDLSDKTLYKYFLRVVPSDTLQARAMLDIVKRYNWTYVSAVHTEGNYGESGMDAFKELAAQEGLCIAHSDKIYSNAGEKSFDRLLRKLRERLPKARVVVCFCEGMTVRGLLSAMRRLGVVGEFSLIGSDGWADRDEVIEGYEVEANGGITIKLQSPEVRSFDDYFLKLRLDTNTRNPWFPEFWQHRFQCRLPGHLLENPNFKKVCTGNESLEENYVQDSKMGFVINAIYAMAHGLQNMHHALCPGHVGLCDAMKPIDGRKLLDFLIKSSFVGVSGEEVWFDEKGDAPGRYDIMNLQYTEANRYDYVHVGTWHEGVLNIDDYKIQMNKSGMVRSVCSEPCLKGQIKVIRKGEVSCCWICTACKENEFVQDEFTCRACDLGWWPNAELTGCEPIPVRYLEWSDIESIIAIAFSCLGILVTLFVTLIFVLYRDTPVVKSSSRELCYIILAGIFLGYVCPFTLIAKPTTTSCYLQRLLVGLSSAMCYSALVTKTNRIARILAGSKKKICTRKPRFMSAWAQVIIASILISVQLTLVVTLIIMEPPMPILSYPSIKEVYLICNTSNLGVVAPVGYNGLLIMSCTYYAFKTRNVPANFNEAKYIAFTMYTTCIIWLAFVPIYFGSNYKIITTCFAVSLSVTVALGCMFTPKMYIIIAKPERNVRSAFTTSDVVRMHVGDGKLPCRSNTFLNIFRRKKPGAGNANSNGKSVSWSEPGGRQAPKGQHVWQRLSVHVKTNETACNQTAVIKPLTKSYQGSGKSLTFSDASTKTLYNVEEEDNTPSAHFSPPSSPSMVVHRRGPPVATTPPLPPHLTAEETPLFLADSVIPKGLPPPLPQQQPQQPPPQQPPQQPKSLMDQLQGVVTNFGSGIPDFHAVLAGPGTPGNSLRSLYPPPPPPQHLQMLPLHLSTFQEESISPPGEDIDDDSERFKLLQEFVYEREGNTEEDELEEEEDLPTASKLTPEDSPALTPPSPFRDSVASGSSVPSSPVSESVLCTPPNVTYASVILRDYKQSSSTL
rat Neurokinin-1 Receptor (NK1), Tacr1 (gene 24807), sequence (P14600 whole entry, looked up): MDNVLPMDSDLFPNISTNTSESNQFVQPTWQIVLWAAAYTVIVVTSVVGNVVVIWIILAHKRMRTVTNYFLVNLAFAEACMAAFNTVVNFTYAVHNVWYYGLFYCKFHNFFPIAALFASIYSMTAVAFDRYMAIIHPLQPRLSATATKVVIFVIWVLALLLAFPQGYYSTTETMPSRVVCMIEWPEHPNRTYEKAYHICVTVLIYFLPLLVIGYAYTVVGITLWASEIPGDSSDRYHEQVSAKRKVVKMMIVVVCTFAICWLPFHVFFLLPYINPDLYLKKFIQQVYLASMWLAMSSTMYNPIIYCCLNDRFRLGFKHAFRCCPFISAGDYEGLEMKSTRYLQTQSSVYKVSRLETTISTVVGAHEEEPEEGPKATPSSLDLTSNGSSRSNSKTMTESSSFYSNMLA
Adra2b (gene 24174), sequence (P19328 whole entry, looked up): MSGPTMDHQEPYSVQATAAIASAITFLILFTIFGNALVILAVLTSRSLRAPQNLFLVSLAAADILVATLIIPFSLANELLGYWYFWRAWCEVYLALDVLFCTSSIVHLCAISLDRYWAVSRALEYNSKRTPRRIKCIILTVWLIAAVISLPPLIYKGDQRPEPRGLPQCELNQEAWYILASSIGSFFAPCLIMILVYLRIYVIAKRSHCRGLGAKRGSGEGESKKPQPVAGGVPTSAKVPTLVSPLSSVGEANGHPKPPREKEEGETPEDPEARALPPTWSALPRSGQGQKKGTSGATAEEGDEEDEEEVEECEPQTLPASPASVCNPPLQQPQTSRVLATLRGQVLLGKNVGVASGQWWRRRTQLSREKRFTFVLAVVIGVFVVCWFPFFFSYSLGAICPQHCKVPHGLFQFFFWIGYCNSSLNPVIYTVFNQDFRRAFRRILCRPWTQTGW
rat Neurotensin Receptor (NTS), Ntsr1 (gene 366274), sequence (P20789 whole entry, looked up): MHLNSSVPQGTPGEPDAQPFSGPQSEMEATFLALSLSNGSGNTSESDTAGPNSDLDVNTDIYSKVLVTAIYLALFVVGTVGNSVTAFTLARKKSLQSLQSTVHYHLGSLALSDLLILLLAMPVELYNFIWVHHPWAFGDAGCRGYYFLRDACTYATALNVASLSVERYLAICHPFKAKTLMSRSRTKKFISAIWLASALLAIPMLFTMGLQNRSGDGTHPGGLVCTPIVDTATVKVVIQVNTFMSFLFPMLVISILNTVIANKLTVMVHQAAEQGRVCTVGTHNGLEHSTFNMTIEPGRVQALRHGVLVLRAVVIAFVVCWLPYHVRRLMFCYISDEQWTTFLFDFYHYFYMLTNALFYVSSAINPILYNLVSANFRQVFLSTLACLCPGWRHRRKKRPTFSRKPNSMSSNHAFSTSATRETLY
rat Histamine Receptor (H3), Hrh3 (gene 85268), sequence (Q9QYN8 whole entry, looked up): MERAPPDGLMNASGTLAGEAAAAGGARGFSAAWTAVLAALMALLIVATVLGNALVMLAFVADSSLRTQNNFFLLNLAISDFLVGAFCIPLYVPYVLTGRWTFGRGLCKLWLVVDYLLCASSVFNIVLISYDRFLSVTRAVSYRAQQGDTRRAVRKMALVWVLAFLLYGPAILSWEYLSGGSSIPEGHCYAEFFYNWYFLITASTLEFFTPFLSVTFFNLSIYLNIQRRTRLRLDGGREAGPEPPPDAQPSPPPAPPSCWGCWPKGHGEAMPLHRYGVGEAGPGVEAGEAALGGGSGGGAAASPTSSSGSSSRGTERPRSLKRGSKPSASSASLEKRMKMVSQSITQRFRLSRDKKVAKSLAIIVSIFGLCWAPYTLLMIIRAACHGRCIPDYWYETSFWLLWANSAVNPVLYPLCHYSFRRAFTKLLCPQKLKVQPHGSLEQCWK
rat Neurokinin-3 Receptor (NK3), Tacr3 (gene 24808), sequence (P16177 whole entry, looked up): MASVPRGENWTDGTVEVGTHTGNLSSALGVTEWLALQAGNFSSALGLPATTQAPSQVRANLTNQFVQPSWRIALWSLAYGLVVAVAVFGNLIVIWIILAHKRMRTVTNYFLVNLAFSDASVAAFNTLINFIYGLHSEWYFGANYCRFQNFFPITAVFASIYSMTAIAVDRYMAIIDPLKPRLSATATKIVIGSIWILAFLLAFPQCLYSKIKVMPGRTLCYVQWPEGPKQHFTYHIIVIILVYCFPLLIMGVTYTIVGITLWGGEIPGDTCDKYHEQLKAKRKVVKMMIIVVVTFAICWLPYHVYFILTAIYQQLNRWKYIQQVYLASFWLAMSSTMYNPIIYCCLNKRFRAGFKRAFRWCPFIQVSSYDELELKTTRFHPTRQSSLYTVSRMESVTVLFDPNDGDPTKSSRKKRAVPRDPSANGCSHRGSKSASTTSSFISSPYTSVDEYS
rat Somatostatin Receptor (SST), Sstr1 (gene 25033), sequence (P28646 whole entry, looked up): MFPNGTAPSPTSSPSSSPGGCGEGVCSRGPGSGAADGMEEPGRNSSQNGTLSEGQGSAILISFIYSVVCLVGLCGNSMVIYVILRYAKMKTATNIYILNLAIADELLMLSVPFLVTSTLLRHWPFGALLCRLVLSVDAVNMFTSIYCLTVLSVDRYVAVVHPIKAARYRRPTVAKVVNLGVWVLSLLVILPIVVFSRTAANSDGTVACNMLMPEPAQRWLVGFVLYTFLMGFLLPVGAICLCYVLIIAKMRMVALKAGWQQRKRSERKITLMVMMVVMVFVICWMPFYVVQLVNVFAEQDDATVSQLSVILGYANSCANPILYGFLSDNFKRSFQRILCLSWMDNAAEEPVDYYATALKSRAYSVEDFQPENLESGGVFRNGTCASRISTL
human Neonicotinoid receptor (NNR), CHRNA2 (gene 1135), sequence (Q15822 whole entry, looked up): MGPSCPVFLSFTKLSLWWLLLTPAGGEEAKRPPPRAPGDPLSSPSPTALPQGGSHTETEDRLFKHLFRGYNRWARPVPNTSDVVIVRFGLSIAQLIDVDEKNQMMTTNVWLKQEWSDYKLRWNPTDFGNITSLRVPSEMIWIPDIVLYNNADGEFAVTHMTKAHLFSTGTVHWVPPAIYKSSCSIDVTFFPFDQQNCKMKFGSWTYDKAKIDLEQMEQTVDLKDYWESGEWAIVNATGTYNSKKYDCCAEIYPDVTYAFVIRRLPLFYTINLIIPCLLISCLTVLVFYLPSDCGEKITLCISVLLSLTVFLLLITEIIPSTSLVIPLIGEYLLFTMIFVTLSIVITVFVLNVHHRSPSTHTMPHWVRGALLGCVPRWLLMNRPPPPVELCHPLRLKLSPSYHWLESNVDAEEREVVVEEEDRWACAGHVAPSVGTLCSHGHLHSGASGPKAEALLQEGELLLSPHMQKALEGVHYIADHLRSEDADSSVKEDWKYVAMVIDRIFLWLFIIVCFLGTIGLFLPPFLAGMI

Question: For COc1ccc(C(c2ccc(OC)cc2)C(Cl)(Cl)Cl)cc1, which outcome [1] is on record?
Answer: inactive

Question: For Cc1c(F)c(F)c(COC(=O)C2C(/C=C(\Cl)C(F)(F)F)C2(C)C)c(F)c1F (configuration not stated), which outcome [2] is on record?
Answer: inactive

Question: What about the outcome [3] of the same compound?
Answer: inactive

Question: What does the source list for COc1nc(C)nc(NC(=O)NS(=O)(=O)c2ccccc2CCC(F)(F)F)n1?
Answer: outcome [1]: inactive; outcome [4]: inactive

Question: With O=C(Nc1ccccc1)Nc1ccnc(Cl)c1 as the compound, how does the AC50 [5] read?
Answer: 8.91 µM (active)

Question: N#CC(CCc1ccc(Cl)cc1)(Cn1cncn1)c1ccccc1 (configuration not stated) was tested. Which outcome [6] did it give?
Answer: inactive

Question: Which outcome [7] does the source give for CN(C)C(=S)SSC(=S)N(C)C here?
Answer: inactive

Question: How did the AC50 [4] turn out when CCCC1COC(Cn2cncn2)(c2ccc(Cl)cc2Cl)O1 (configuration not stated) was run?
Answer: 25 µM (active)

Question: How did the outcome [3] turn out when COC(=O)C(C)Oc1ccc(Oc2ccc(Cl)cc2Cl)cc1 (configuration not stated) was run?
Answer: inactive

Question: And the outcome [1]?
Answer: inactive

Question: What does the source list for Cc1ccc(-c2c(Cl)nc(C#N)n2S(=O)(=O)N(C)C)cc1?
Answer: AC50 [6]: 5.9 µM (active); AC50 [5]: 4.08 µM (active); AC50 [8]: 1.21 µM (active)

Question: Which outcome [3] does the source give for CCNc1nc(Cl)nc(NC(C)C)n1 here?
Answer: inactive

Question: Which outcome [7] does the source give for CCOC(=O)CC(SP(=S)(OC)OC)C(=O)OCC (configuration not stated) here?
Answer: inactive

Question: Which outcome [9] does the source give for CCCCOC(=O)c1ccccc1C(=O)OCCCC here?
Answer: inactive

Question: How did the outcome [3] turn out when COc1nc(C)nc(NC(=O)NS(=O)(=O)c2ccccc2Cl)n1 was run?
Answer: inactive

Question: How did the outcome [4] turn out when COP(=S)(OC)Oc1nc(Cl)c(Cl)cc1Cl was run?
Answer: inactive

Question: What about the outcome [7] of the same compound?
Answer: inactive

Question: How did the outcome [2] turn out when COc1cnc(OC)n2nc(NS(=O)(=O)c3c(OCC(F)F)cccc3C(F)(F)F)nc12 was run?
Answer: inactive

Question: What does the source list for CCCCNC(=O)OCC#CI?
Answer: AC50 [6]: 4.99 µM (active) and 6.92 µM (active); AC50 [2]: 19.2 µM (active) and 1.24 µM (active)

Question: With CS/C(C)=N/OC(=O)N(C)SN(C)C(=O)O/N=C(\C)SC as the compound, how does the AC50 [6] read?
Answer: 2 µM (active)

Question: And the AC50 [10]?
Answer: 2.97 µM (active)

Question: And the AC50 [7]?
Answer: 17.2 µM (active)

Question: For CNC(=S)S, which outcome [3] is on record?
Answer: inactive

Question: And the outcome [10]?
Answer: inactive

Question: For C=CCC1=C(C)[C@@H](OC(=O)[C@@H]2[C@@H](C=C(C)C)C2(C)C)CC1=O, which AC50 [1] is on record?
Answer: 39.1 µM (active)

Question: Which AC50 [5] does the source give for CC1COC(Cn2cncn2)(c2ccc(Oc3ccc(Cl)cc3)cc2Cl)O1 (configuration not stated) here?
Answer: 4.59 µM (active)

Question: And the outcome [1]?
Answer: inactive

Question: Which outcome [10] does the source give for C=CCC1=C(C)C(OC(=O)C2C(C=C(C)C)C2(C)C)CC1=O (configuration not stated) here?
Answer: inactive

Question: Which outcome [1] does the source give for CO/C=C(/C(=O)OC)c1ccccc1Oc1cc(Oc2ccccc2C#N)ncn1 here?
Answer: inactive

Question: What about the AC50 [4] of the same compound?
Answer: 12.6 µM (active)

Question: What about the outcome [4] of the same compound?
Answer: inactive

Question: For COC(=O)C=C(C)OP(=O)(OC)OC, which outcome [4] is on record?
Answer: inactive

Question: CCON=C(CC)C1=C(O)CC(c2c(C)cc(C)cc2C)CC1=O (configuration not stated) was tested. Which AC50 [5] did it give?
Answer: 2.7 µM (active)
